Source: PubChem BioAssay AID652058 (Broad Institute, 2013)
About 870 (72%) of roughly 1,200 compounds were called active. Inconclusive results (about 3%) are left out.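 Rule for the calls: active = every test run fits a falling curve whose half-maximal concentration is at most twice the top valid dose; inconclusive = runs disagree, or flat 30 to 70% inhibition, or poor fit; inactive = every run inactive: flat, rising or weaker potency.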 The set was probably picked from earlier hits. Not all results are given here. Potency and affinity values are given separately.

Experiment: blockers of HIV-1 ZM109 envelope-driven cell-cell fusion – HeLa effector, CEM target cells, luciferase, cherry-pick, dose response (AID 652058);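 note: 0% = neutral control wells and -100% = maraviroc 300 nM wells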
Details: HeLa Env/CEM cell fusion, 16-24 h; series mostly up to 35 µM; activity change, negative = inhibition: at the top concentration

Structure (SMILES)	activity change, negative = inhibition
O=C(c1ccc(Cl)cc1)N1CCCCC(Sc2nnc(-c3ccc4c(c3)OCO4)o2)C1=O (configuration not stated)	-15.8% (inactive)
COc1cccc(S(=O)(=O)N[C@H]2CC[C@H](CC(=O)NCc3ccncc3)O[C@@H]2CO)c1	-19% (inactive)
O=C(C[C@H]1C[C@H]2c3cc(NC(=O)Cc4ccncc4)ccc3O[C@H]2[C@@H](CO)O1)NCc1ccncc1	9.47% (inactive)
Cn1c(-c2ccc(Cl)cc2)ccc(C#N)c1=O	154% (inactive)
Cc1onc(-c2ccccc2)c1C(=O)OCCOc1cccc(Cl)c1	230% (inactive)
Cn1cccc1C(=O)OCC(=O)NCCc1ccc(S(N)(=O)=O)cc1	-0.379% (inactive)
Cn1c(=O)c2c(nc(NCCc3ccccc3)n2Cc2ccccc2)n(C)c1=O	-5.69% (inactive)
COc1ccc(S(=O)(=O)N2CCCCC2)cc1NC(=O)CCCOc1ccc(C)cc1	28.8% (inactive)
CCOC(=O)CN1CCCc2nc(C)c(C)cc21	-37.3% (inactive)
COCc1[nH]nc2c1C(c1ccc(F)cc1)N(Cc1ccccc1)C2=O (configuration not stated)	25.9% (inactive)
CC(=O)Nc1ccc(C(=O)OCC(=O)NC(=O)NCc2ccccc2)cc1	16.9% (inactive)
CCN(CC)S(=O)(=O)c1cccc(NC(=O)c2ccc(-n3nc(C)cc3C)cc2)c1	-37.1% (inactive)
CCN(CC)S(=O)(=O)c1ccc(NC(=O)Nc2cccc(C(F)(F)F)c2)cc1	254% [at 16 µM] (inactive)
CC(C)(C)c1ccc(-n2ncc3c2CCCC3NC(=O)CN2CCCC2=O)cc1 (configuration not stated)	-25.1% (inactive)
C[C@H](CO)N1C[C@H](C)[C@H](CN(C)S(=O)(=O)c2ccccc2)Oc2cc(Br)ccc2S1(=O)=O	95.4% (inactive)
CC(C)(C)c1ccc(OCCC(=O)Nc2cccc(S(=O)(=O)N3CCOCC3)c2)cc1	5.13% (inactive)
CCc1nc(N2CCCCC2C)c2oc3ccccc3c2n1 (configuration not stated)	140% (inactive)
CCc1nc(N2CCCCC2)c2oc3ccccc3c2n1	26.5% (inactive)
NC(=S)c1ccc(OCCCc2ccccc2)cc1	111% [at 8 µM] (inactive)
O=C1c2cccc(OCc3ccc(F)cc3)c2CCN1Cc1ccccc1	93.8% (inactive)
Nc1nc2c(ncn2[C@@H]2O[C@H](C(=O)NCC(c3ccccc3)c3ccccc3)[C@@H](O)[C@H]2O)c(=O)[nH]1	38.2% (inactive)
Nc1ncn([C@H]2C[C@H](O)[C@@H](CO)O2)c(=O)n1	20.5% (inactive)
O=S(=O)(NC1CC1)c1ccc(S(=O)(=O)N2CCCc3ccccc32)cc1	-38.3% (inactive)
O=C(Cn1ncc2c(=O)oc3ccccc3c21)N1CCC(N2CCCCC2)CC1	15.6% (inactive)
O=C(NCCc1ccccc1)c1ccc2c(c1)OCCO2	-95.2% (inactive)
O=C(CCNC(=O)c1ccc(Br)cc1)NNC(=O)COc1ccccc1F	-20.2% (inactive)
CC(=O)c1c(C)[nH]c(C(=O)OCCCCN2C(=O)c3ccccc3C2=O)c1C	7.87% (inactive)
